{
  "source": "PubChem BioAssay AID1159580",
  "about": "(chemical genetic matrix, 2015)",
  "assay": "chemical genetic growth profiling, strain panel (AID 1159580);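 also: tested at 20 µM; growth read once vehicle control cultures reached saturation at 30 °C; 1 = growth at the plate median or of vehicle wells; lower values mean less growth of the strain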",
  "conditions": "S. cerevisiae deletion strains, growth OD",
  "note": "Several values for one entry are separate records, joined by “and”; a condition that tells them apart may be missing. Identical values can stand only once. Out of some 5,500 compounds screened, about 2,000 (36%) were called active. Not shown: some 18% with an inconclusive outcome. This is one part of the list. A number with no mark means an inactive call. Rule as the data show it: active = normalized growth mostly below about 0.91 (no sharp cut-off); inconclusive = no clear call, values can overlap the other calls; inactive = mostly above about 0.92.",
  "data": [
    {"compound": "Cc1cc(O)ccc1Cl", "values": [
      {"measurement": "normalized growth", "setting": "locus YAL021C, strain ccr4, hits give low values", "result": "1.11 [resistant] (active)"},
      {"measurement": "normalized growth", "setting": "locus YAL026C, strain drs2, hits give low values", "result": 1.01},
      {"measurement": "normalized growth", "setting": "locus YAL030W, strain snc1, hits give low values", "result": 1.02},
      {"measurement": "normalized growth", "setting": "locus YBL061C, strain skt5, hits give low values", "result": 0.992},
      {"measurement": "normalized growth", "setting": "locus YBR009C, strain hhf1, hits give low values", "result": 0.999},
      {"measurement": "normalized growth", "setting": "locus YBR021W, strain FUR4, hits give low values", "result": 1.02},
      {"measurement": "normalized growth", "setting": "locus YBR023C, strain chs3, hits give low values", "result": 1.01},
      {"measurement": "normalized growth", "setting": "locus YBR171W, strain sec66, hits give low values", "result": 0.997},
      {"measurement": "normalized growth", "setting": "locus YBR229C, strain ROT2, hits give low values", "result": 1},
      {"measurement": "normalized growth", "setting": "locus YBR231C, strain swc5, hits give low values", "result": 0.993},
      {"measurement": "normalized growth", "setting": "locus YBR279W, strain paf1, hits give low values", "result": 1.02},
      {"measurement": "normalized growth", "setting": "locus YCL011C, strain gbp2, hits give low values", "result": 1.01},
      {"measurement": "normalized growth", "setting": "locus YCL016C, strain dcc1, hits give low values", "result": 1.01},
      {"measurement": "normalized growth", "setting": "locus YCL029C, strain bik1, hits give low values", "result": 0.983},
      {"measurement": "normalized growth", "setting": "locus YCL069W, strain vba3, hits give low values", "result": 1.02},
      {"measurement": "normalized growth", "setting": "locus YCR088W, strain abp1, hits give low values", "result": 1.01},
      {"measurement": "normalized growth", "setting": "locus YDL005C, strain med2, hits give low values", "result": 1.02},
      {"measurement": "normalized growth", "setting": "locus YDL035C, strain GPR1, hits give low values", "result": 0.955},
      {"measurement": "normalized growth", "setting": "locus YDL040C, strain nat1, hits give low values", "result": 1},
      {"measurement": "normalized growth", "setting": "locus YDL074C, strain BRE1, hits give low values", "result": 0.987},
      {"measurement": "normalized growth", "setting": "locus YDL101C, strain DUN1, hits give low values", "result": 1.03},
      {"measurement": "normalized growth", "setting": "locus YDL185W, strain tfp1, hits give low values", "result": 0.986},
      {"measurement": "normalized growth", "setting": "locus YDL192W, strain arf1, hits give low values", "result": 1},
      {"measurement": "normalized growth", "setting": "locus YDR001C, strain nth1, hits give low values", "result": 1.01},
      {"measurement": "normalized growth", "setting": "locus YDR069C, strain doa4, hits give low values", "result": 1.03},
      {"measurement": "normalized growth", "setting": "locus YDR101C, strain arx1, hits give low values", "result": 0.992},
      {"measurement": "normalized growth", "setting": "locus YDR137W, strain rgp1, hits give low values", "result": "0.816 (active)"},
      {"measurement": "normalized growth", "setting": "locus YDR159W, strain sac3, hits give low values", "result": "0.784 (active)"},
      {"measurement": "normalized growth", "setting": "locus YDR162C, strain NBP2, hits give low values", "result": 0.986},
      {"measurement": "normalized growth", "setting": "locus YDR195W, strain ref2", "result": "1.2 [resistant] (active)"},
      {"measurement": "normalized growth", "setting": "locus YDR297W, strain sur2, hits give low values", "result": 1.03},
      {"measurement": "normalized growth", "setting": "locus YDR318W, strain mcm21, hits give low values", "result": 0.993},
      {"measurement": "normalized growth", "setting": "locus YDR334W, strain swr1, hits give low values", "result": 1.02},
      {"measurement": "normalized growth", "setting": "locus YDR335W, strain msn5, hits give low values", "result": 1},
      {"measurement": "normalized growth", "setting": "locus YDR388W, hits give low values", "result": 1},
      {"measurement": "normalized growth", "setting": "locus YDR392W, strain spt3, hits give low values", "result": 0.944},
      {"measurement": "normalized growth", "setting": "locus YDR502C, strain sam2, hits give low values", "result": 0.974},
      {"measurement": "normalized growth", "setting": "locus YEL003W, strain gim4, hits give low values", "result": 1.01},
      {"measurement": "normalized growth", "setting": "locus YEL037C, strain rad23, hits give low values", "result": 1.01},
      {"measurement": "normalized growth", "setting": "locus YEL061C, strain CIN8 (second series), hits give low values", "result": 1.01},
      {"measurement": "normalized growth", "setting": "locus YEL061C, strain CIN8, hits give low values", "result": 0.999},
      {"measurement": "normalized growth", "setting": "locus YER015W, strain faa2, hits give low values", "result": 0.993},
      {"measurement": "normalized growth", "setting": "locus YER016W, strain bim1, hits give low values", "result": 0.994},
      {"measurement": "normalized growth", "setting": "locus YER110C, hits give low values", "result": 1.01},
      {"measurement": "normalized growth", "setting": "locus YER111C, strain swi4, hits give low values", "result": 1.01},
      {"measurement": "normalized growth", "setting": "locus YER155C, strain BEM2 (second series), hits give low values", "result": 0.991},
      {"measurement": "normalized growth", "setting": "locus YER155C, strain BEM2, hits give low values", "result": 1},
      {"measurement": "normalized growth", "setting": "locus YER167W, strain BCK2, hits give low values", "result": 0.997},
      {"measurement": "normalized growth", "setting": "locus YFR010W, strain ubp6, hits give low values", "result": 1},
      {"measurement": "normalized growth", "setting": "locus YGL078C, strain dbp3, hits give low values", "result": 0.981},
      {"measurement": "normalized growth", "setting": "locus YGL086W, strain mad1, hits give low values", "result": 0.968},
      {"measurement": "normalized growth", "setting": "locus YGL167C, strain pmr1, hits give low values", "result": 1.02},
      {"measurement": "normalized growth", "setting": "locus YGL173C, strain kem1, hits give low values", "result": 0.948},
      {"measurement": "normalized growth", "setting": "locus YGL227W, strain vid30, hits give low values", "result": 1},
      {"measurement": "normalized growth", "setting": "locus YGL240W, strain doc1, hits give low values", "result": 0.999},
      {"measurement": "normalized growth", "setting": "locus YGL248W, strain PDE1, hits give low values", "result": 1.02},
      {"measurement": "normalized growth", "setting": "locus YGL253W, strain hxk2, hits give low values", "result": 1.01},
      {"measurement": "normalized growth", "setting": "locus YGR135W, strain pre9, hits give low values", "result": 1.02},
      {"measurement": "normalized growth", "setting": "locus YGR252W, strain gcn5, hits give low values", "result": 0.936},
      {"measurement": "normalized growth", "setting": "locus YHR013C, strain ard1, hits give low values", "result": 1.13},
      {"measurement": "normalized growth", "setting": "locus YHR027C, strain rpn1, hits give low values", "result": 0.991},
      {"measurement": "normalized growth", "setting": "locus YHR030C, strain SLT2, hits give low values", "result": "0.999 and 0.932"},
      {"measurement": "normalized growth", "setting": "locus YHR079C, strain IRE1 (second series), hits give low values", "result": 1.01},
      {"measurement": "normalized growth", "setting": "locus YHR079C, strain IRE1, hits give low values", "result": 0.954},
      {"measurement": "normalized growth", "setting": "locus YHR094C, strain hxt1, hits give low values", "result": 1.01},
      {"measurement": "normalized growth", "setting": "locus YHR129C, strain ARP1, hits give low values", "result": 1.01},
      {"measurement": "normalized growth", "setting": "locus YHR142W, strain chs7, hits give low values", "result": 0.981},
      {"measurement": "normalized growth", "setting": "locus YHR200W, strain rpn10, hits give low values", "result": 1},
      {"measurement": "normalized growth", "setting": "locus YIL066C, strain RNR3, hits give low values", "result": 1},
      {"measurement": "normalized growth", "setting": "locus YIL073C, strain SPO22, hits give low values", "result": 1.04},
      {"measurement": "normalized growth", "setting": "locus YIL125W, strain kgd1, hits give low values", "result": 1.01},
      {"measurement": "normalized growth", "setting": "locus YIR030C, strain dcg1, hits give low values", "result": 1},
      {"measurement": "normalized growth", "setting": "locus YJL092W, strain hpr5, hits give low values", "result": 0.989},
      {"measurement": "normalized growth", "setting": "locus YJL095W, strain BCK1 (second series), hits give low values", "result": 1.01},
      {"measurement": "normalized growth", "setting": "locus YJL095W, strain BCK1, hits give low values", "result": "1.02 and 0.938"},
      {"measurement": "normalized growth", "setting": "locus YJL115W, strain asf1, hits give low values", "result": 1.02},
      {"measurement": "normalized growth", "setting": "locus YJL129C, strain trk1, hits give low values", "result": 1},
      {"measurement": "normalized growth", "setting": "locus YJL134W, strain LCB3, hits give low values", "result": 1.01},
      {"measurement": "normalized growth", "setting": "locus YJL154C, strain vps35, hits give low values", "result": 1.01},
      {"measurement": "normalized growth", "setting": "locus YJL164C, strain tpk1, hits give low values", "result": 1.02},
      {"measurement": "normalized growth", "setting": "locus YJL166W, strain qcr8, hits give low values", "result": 1},
      {"measurement": "normalized growth", "setting": "locus YJL168C, strain set2, hits give low values", "result": 1.01},
      {"measurement": "normalized growth", "setting": "locus YJL187C, strain SWE1 (second series), hits give low values", "result": 1.02},
      {"measurement": "normalized growth", "setting": "locus YJR043C, strain POL32, hits give low values", "result": 0.991},
      {"measurement": "normalized growth", "setting": "locus YJR066W, strain TOR1, hits give low values", "result": 0.942}
    ]}
  ]
}
